# In PubChem BioAssay (EPA / NIEHS):
# Results filed as inconclusive are left out. Activity calls are given as the source filed them. Rule for the calls, unless noted: active = hit-call score of the fitted dose curve at least 0.9, where 1 is the maximum; inconclusive = response in the unintended direction; inactive = score below 0.9.
# Legend:
# [1] = molecular target: Cellular tumor antigen p53 (Homo sapiens) (UniProt P04637); assay: TOX21_p53_BLA_p5_ratio: Tox21 HCT-116 p53 Agonism Beta-lactamase Assay, Ratio, Phase 5 (AID 2283599)
# Sequence of Cellular tumor antigen p53 (Homo sapiens) (P04637 whole entry, looked up): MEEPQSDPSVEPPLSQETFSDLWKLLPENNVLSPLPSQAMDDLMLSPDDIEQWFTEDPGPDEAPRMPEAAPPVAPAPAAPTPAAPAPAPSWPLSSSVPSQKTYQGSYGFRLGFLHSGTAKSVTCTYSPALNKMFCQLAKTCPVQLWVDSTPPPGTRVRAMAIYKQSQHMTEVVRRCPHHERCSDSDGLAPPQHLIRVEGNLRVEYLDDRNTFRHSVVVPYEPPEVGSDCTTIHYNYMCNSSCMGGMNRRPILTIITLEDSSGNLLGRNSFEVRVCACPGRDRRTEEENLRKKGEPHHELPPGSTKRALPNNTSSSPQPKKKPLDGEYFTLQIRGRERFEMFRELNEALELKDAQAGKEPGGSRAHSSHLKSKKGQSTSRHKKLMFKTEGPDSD
# In short: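 HCT-116 p53-bla cells (4000/well) plated 5 h, dosed with compound (217-fold DMSO dilution) for 16 h at 37 C; CCF4-AM substrate 2 h at room temperature. Activity is the 460/530 nm emission ratio (405 nm excitation), fitted in gain-of-signal direction versus DMSO.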
# [2] = molecular target: Cellular tumor antigen p53 (Homo sapiens) (UniProt P04637); assay: TOX21_p53_BLA_p4_ratio: Tox21 HCT-116 p53 Agonism Beta-lactamase Assay, Ratio, Phase 4 (AID 2283601)
# In short: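 HCT-116 p53 beta-lactamase reporter cells (4000/well) preincubated 5 h, then compound (217-fold dilution of DMSO stock) for 16 h at 37C. CCF4-AM substrate added 2 h at room temperature; 460/530 nm emission ratio fitted upward versus DMSO.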
# [3] = TOX21_p53_BLA_p5_viability: Viability Assessment in the Tox21 HCT-116 p53 Agonism Beta-lactamase Assay, Phase 5 (AID 2283600)
# In short: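 Decreased CellTiter-Glo luminescence denotes lost viability. Exposure: 16 h at 37C, 5% CO2, with compounds from DMSO stocks diluted 217-fold in wells of 4000 cells.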
# [4] = molecular target: Luciferin 4-monooxygenase (Photinus pyralis) (UniProt P08659); assay: CCTE_Simmons_QuantiLum_inhib_2: CCTE's Firefly Luciferase Inhibition Assay, Simmons Lab (AID 2283767)
# Sequence of Luciferin 4-monooxygenase (Photinus pyralis) (P08659 whole entry, looked up): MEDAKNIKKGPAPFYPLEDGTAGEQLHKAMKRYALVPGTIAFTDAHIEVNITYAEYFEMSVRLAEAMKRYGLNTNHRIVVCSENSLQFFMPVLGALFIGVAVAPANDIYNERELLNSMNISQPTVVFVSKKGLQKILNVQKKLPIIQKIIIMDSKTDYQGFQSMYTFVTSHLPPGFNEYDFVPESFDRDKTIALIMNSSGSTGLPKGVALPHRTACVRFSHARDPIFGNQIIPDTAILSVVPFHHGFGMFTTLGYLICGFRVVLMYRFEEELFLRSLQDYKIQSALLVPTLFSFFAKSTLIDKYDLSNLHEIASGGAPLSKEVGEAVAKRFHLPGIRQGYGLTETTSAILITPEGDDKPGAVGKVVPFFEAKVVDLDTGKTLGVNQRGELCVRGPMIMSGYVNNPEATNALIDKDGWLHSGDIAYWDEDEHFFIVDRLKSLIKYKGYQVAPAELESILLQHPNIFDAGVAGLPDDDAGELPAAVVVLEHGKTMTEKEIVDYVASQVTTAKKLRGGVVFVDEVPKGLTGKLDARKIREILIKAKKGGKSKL
# In short: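 Eight test concentrations, 5 nM up to 87.5 uM final, preincubated 30min at 37C in the dark with purified luciferase (0.5% DMSO final). Detection reagent (150uM D-luciferin, 147uM dATP, 75uM CoA, pH 7.8) injected per well before kinetic luminescence read; three replicates.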
# [5] = CCTE_Simmons_CellTiterGLO_HEK293T: Viability Assessment in CCTE's Assays for Thyroperoxidase (TPO) Inhibition, Simmons Lab (AID 2283665)
# In short: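 Luciferase-coupled ATP content after 24 h exposure gives viability; 8-point series from 5 nM to 87.5 uM final in 0.5% DMSO. Human HEK293T cells, 1% FBS medium, three biological replicates, dichlone positive control.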
# [6] = CCTE_Harrill_HTTr_Viability_MCF7: CCTE's 6-hour Cell Viability Assessment for the High-Throughput Transcriptomics (HTTr) Platform, in MCF-7 cells cultured in DMEM + 10% fetal bovine serum, Harrill Lab (AID 2284010; active = hit-call score of the fitted dose curve at least 0.9, where 1 is the maximum; inactive = score below 0.9)
# In short: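 Propidium iodide exclusion, imaged by high-content analysis, gauged viability after a six-hour exposure across eight concentrations. Cells were MCF-7 grown in DMEM with 10% fetal bovine serum; fits run in both directions against DMSO.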
# [7] = CCTE_Harrill_HTTr_Apoptosis_MCF7: CCTE's 6-hour Apoptosis Assessment for the High-Throughput Transcriptomics (HTTr) Platform, in MCF-7 cells cultured in DMEM + 10% fetal bovine serum, Harrill Lab (AID 2284011; active = hit-call score of the fitted dose curve at least 0.9, where 1 is the maximum; inactive = score below 0.9)
# In short: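 MCF-7 cells in DMEM + 10% FBS exposed 6 h to chemicals over an eight-point dilution series. Caspase-3/7 activation imaged by high-content CellEvent Green staining; fitted bidirectionally versus DMSO.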
# [8] = CCTE_Harrill_HTTr_CellCount_MCF7: CCTE's Cell Proliferation Assessment for the High-Throughput Transcriptomics (HTTr) Platform, Harrill Lab (AID 2284012);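 note: cells exposed to compound for six hours; intended direction is loss of nuclei count meaning fewer cells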
# In short: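 Cell count from high-content imaging of Hoechst-labeled nuclei serves as viability/growth readout. Chemicals were applied to MCF-7 cells in eight concentrations for six hours, with fitting in both directions relative to DMSO.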
# [9] = ACEA_ER_AUC_viability: ACEA Biosciences xCELLigence Real-Time Cell Analysis on Estrogen Receptor Agonism for Viability (AID 2283782);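 note: hit means loss of impedance signal meaning reduced cell growth or viability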
# In short: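 Read-out: real-time electrical impedance (RT-CES) area under curve, loss of signal taken as reduced viability, normalized to DMSO baseline. T-47D cells, charcoal-stripped serum medium, compounds up to 100 uM final, continuous exposure, 80 h.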
# [10] = molecular target: PGR (gene 5241) (UniProt P06401); assay: TOX21_PR_BLA_Followup_Agonist_ratio: Tox21 HEK293 Progesterone Receptor (PR) Agonism Beta-lactamase Follow-Up Assay, Ratio (AID 2283933)
# Sequence of PGR (gene 5241) (P06401 whole entry, looked up): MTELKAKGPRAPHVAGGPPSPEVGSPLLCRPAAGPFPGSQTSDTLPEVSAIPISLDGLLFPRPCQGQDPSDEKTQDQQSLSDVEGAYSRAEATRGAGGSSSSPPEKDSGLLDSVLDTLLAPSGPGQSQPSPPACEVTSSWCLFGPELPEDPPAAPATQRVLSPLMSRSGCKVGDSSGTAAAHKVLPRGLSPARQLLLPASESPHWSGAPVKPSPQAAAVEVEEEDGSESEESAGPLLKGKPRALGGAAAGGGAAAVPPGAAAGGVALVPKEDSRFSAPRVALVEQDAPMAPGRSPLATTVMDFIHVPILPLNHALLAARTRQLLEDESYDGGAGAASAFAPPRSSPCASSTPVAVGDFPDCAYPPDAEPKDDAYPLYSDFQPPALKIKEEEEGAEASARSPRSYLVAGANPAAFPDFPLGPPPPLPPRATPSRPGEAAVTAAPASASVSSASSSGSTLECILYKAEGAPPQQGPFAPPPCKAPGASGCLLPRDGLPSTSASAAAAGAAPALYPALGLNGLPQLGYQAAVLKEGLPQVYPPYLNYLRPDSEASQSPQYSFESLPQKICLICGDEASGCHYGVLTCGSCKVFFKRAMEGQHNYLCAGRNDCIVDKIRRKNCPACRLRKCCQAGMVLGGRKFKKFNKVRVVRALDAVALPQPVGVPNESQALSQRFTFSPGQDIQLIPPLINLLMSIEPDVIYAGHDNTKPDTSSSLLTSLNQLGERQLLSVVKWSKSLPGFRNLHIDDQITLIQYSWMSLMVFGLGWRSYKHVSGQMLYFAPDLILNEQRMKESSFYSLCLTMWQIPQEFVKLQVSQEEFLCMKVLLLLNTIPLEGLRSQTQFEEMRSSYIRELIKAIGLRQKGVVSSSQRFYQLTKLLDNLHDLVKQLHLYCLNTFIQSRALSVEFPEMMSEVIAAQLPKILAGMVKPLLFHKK
# In short: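 Beta-lactamase reporter readout: ratio of cleaved (ch2) to uncleaved (ch1) substrate after 2 h room-temperature loading, following 16 h compound exposure at 37C. Cells were PR-UAS-bla HEK293T in 2% charcoal-stripped FBS medium. Viability was multiplexed by CellTiter-Glo.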
# [11] = molecular target: PGR (gene 5241) (UniProt P06401); assay: TOX21_PR_BLA_Followup_Antagonist_ratio: Tox21 HEK293 Progesterone Receptor (PR) Antagonism Beta-lactamase Follow-Up Assay, Ratio (AID 2283934);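 note: PR-UAS-bla HEK293T cells stimulated with 1 nM R5020 agonist for 16 hr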
# In short: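 Readout is the blue/green (ch2/ch1) substrate cleavage ratio after 2 hours at room temperature, following 16 hr co-treatment of PR-bla HEK293T cells with compound and 1nM promegestone. Multiplexed CellTiter-Glo viability flags cytotoxicity; DMSO baseline.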
# [12] = TOX21_PR_BLA_Followup_Agonist_viability: Viability Assessment in the Tox21 HEK293 Progesterone Receptor (PR) Agonism Beta-lactamase Follow-Up Assay (AID 2283935);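 note: signal loss means lower viability so actives are cytotoxic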
# In short: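 Run multiplexed with the beta-lactamase FRET read, this endpoint measures ATP by CellTiter-Glo luminescence (30 min, room temperature). PR-UAS-bla HEK293T cells received compound 6 hr after plating and were then incubated 16 hr at 37C in 2% stripped serum.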
# [13] = TOX21_PR_BLA_Followup_Antagonist_viability: Viability Assessment in the Tox21 HEK293 Progesterone Receptor (PR) Antagonism Beta-lactamase Follow-Up Assay (AID 2283936);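 note: cells exposed to compound with R5020 agonist for 16 h; hits lower the luminescence signal meaning cytotoxicity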
# In short: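 PR-UAS-bla HEK293T cells in medium with 2% charcoal-stripped FBS were treated with compounds plus R5020 for 16 hr at 37C. After the beta-lactamase read, CellTiter-Glo was added to the same wells and luminescence read after 30 min at room temperature.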
# [14] = molecular target: PGR (gene 5241) (UniProt P06401); assay: TOX21_PR_LUC_Followup_Agonist: Tox21 HEK293 Progesterone Receptor (PR) Agonism Luciferase Follow-Up Assay (AID 2283937; active = hit-call score of the fitted dose curve at least 0.9, where 1 is the maximum; inactive = score below 0.9)
# In short: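 Agonism scored as luciferase induction over DMSO, read by ONE-Glo after 30 min at RT. Compounds were incubated 16 h at 37C on HEK293-PR-A-luc cells (3,000/well, pre-plated 5 h) previously grown 5 days in charcoal-stripped serum.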
# [15] = molecular target: PGR (gene 5241) (UniProt P06401); assay: TOX21_PR_LUC_Followup_Antagonist: Tox21 HEK293 Progesterone Receptor (PR) Antagonism Luciferase Follow-Up Assay (AID 2283938);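 note: curve fitted upward as signal gain over DMSO baseline despite antagonist label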
# In short: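 HEK293-PR-A-luc cells, 3,000/well, preincubated 5 h at 37C before compound addition in DMSO; 16 h compound exposure at 37C. ONE-Glo luciferase luminescence read after 30 min at room temperature, fitted relative to DMSO baseline.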
smiles,measurement,setting,value
CCCCS(=O)(=O)N[C@@H](Cc1ccc(OCCCCC2CCNCC2)cc1)C(=O)O,outcome,[1],inactive
same,outcome,[2],inactive
CC(C)OC(=O)CCC(=O)OC(C)C,outcome,[1],inactive
same,outcome,[3],inactive
same,outcome,[2],inactive
c1ccc2c(CCC3CCNCC3)c[nH]c2c1,outcome,[1],inactive
same,outcome,[2],inactive
CCC(=O)c1cccc(Cl)c1,outcome,[3],inactive
same,outcome,[2],inactive
Cn1c(=S)[nH]c2ccccc21,outcome,[4],inactive
Oc1cccnc1,outcome,[5],inactive
same,outcome,[4],inactive
S=c1[nH]c2cc(Cl)ccc2s1,outcome,[5],inactive
same,outcome,[4],inactive
O=C(c1ccccc1)c1ccc(O)cc1,outcome,[5],inactive
same,outcome,[4],inactive
same,outcome,[6],inactive
same,outcome,[7],inactive
same,outcome,[8],inactive
OC(c1ccccc1)c1ccccc1,outcome,[4],inactive
C1CCC2(CCCCO2)OC1,outcome,[9],inactive
CCCOc1ccc2c(c1)CC[C@@H]1[C@@H]2CC[C@]2(C)C(OC)CC[C@@H]12 (some centres not stated),outcome,[10],inactive
same,AC50,[11],12.8 µM (active)
same,outcome,[12],inactive
same,outcome,[13],inactive
same,outcome,[14],inactive
same,outcome,[15],inactive
